# HMGR II inh – inhibitors of class II HMG-CoA reductase from Enterococcus faecalis; inhibition, % at 10 µM; 190,000 compounds, 0.41% hits; purified E. faecalis HMGR, NADPH absorbance 340 nm kinetic; AID 1066;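 active = inhibition above a set limit, the median over all tested compounds plus 3 SD, cut at about 9.5% in these data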;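 note: enzyme runs in reverse so mevalonate oxidation gives rising NADPH absorbance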
# Tb hexokinase – blocks Trypanosoma brucei hexokinase 1 activity; recombinant TbHK1, G6PDH-coupled NADH A340; inhibition, % at 10 µM; 220,000 compounds, 0.11% hits; AID 1430;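 active = inhibition of 50% or more in the single-dose primary screen; inactive = inhibition below 50%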
# pCIP destab – compounds decreasing mouse p/CIP protein stability; decrease of EGFP signal, % at 10 µM; Q05BA5; AID 1984; 290,000 compounds, 0.01% hits; F442A p/CIP-EGFP cells, EGFP fluorescence, 16 h;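 active = EGFP signal decrease of at least 30% at 10 µM or well 3 SD below plate mean, unless failing retest; inactive = the rest, including hits failing retest or dose response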
# Furin inh – human furin inhibition; P09958; purified furin, fluorogenic substrate cleavage; inhibition, % at 20 µM or 30 µM; 220,000 compounds, 0.061% hits; in the data active = inhibition above about 25%
# p97 inhibitor – blocks human p97 ATPase activity | P55072 | 220,000 compounds, 0.42% hits | AID 1481 | inhibition, % at 8 µM | recombinant p97 ATPase, Kinase-Glo ATP luminescence, 3 h; in the data active = inhibition above about 15%
# Target sequence (P55072 whole entry, looked up): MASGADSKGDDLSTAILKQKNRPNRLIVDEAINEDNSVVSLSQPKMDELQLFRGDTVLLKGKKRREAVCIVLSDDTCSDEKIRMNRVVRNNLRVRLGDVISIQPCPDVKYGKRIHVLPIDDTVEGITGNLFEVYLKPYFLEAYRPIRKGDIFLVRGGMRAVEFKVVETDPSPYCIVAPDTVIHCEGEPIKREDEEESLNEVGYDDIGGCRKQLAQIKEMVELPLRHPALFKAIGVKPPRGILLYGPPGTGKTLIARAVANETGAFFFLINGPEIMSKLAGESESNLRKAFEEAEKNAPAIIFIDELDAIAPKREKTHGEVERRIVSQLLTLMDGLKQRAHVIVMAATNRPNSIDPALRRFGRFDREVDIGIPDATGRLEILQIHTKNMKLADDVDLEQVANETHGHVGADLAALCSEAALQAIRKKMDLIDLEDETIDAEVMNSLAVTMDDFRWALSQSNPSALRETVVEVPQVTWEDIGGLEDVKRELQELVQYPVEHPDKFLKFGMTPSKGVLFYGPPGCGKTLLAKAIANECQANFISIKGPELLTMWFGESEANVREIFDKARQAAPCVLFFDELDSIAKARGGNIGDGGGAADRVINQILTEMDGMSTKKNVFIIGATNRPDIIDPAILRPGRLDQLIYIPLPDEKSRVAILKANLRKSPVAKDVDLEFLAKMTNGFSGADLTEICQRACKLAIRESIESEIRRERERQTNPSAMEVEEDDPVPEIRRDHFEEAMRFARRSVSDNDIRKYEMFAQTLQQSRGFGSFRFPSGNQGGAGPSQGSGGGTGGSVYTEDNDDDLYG
# Redox H2O2 prof – compounds producing H2O2 with reducing agent – biochemical, NIH compound library profiling, artefact control for MLSCN library redox annotation, primary screen; AID 878; activation, % at 10 µM; DTT-dependent redox cycling H2O2, phenol red/HRP absorbance; 100% = 100 µM peroxide control, 0% = buffer; 200,000 compounds, 0.03% hits;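 active = activation of at least 50% relative to the plate's high and low controls in the primary single-dose screen; inactive = activation below 50%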;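 note: compound incubated with DTT at 0.8 mM final as the reducing agent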
# G6PDH ctr – inhibits Leuconostoc G6PDH, counter-screen for TbHK1 inhibitors; shares compounds with Tb hexokinase; inhibition, % at 10 µM; 210 compounds, 7% hits; purified G6PDH, NADH absorbance, 1 h;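 active = at least 50% inhibition in the glucose-6-phosphate dehydrogenase coupled counterscreen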
# TbHK1 rescreen – T. brucei hexokinase 1 inhibition, rescreen; AID 2560; 210 compounds, 10% hits; recombinant TbHK1, G6PDH-coupled NADH A340 absorbance; inhibition, % at 10 µM; shares compounds with Tb hexokinase;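 active = inhibition of at least 50% in both of the two screening runs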
# p97 confirm – human p97 ATPase inhibition, confirmation | inhibition, % at 8 µM | shares compounds with p97 inhibitor | recombinant p97 ATPase, Kinase-Glo ATP luminescence | 760 compounds, 44% hits | AID 1517;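 active = percent inhibition of p97 ATPase above a set limit, the primary screen's mean plus 3 SD, cut at about 15% in these data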
# Hits are given with their value; – = inactive; · = not tested or not shown. Hits are enriched below; roughly 0.74% of the tested compounds scored in any of these assays.
SMILES,HMGR II inh,Tb hexokinase,pCIP destab,Furin inh,p97 inhibitor,Redox H2O2 prof,p97 confirm,others
COc1ccc(CCNC(=O)COc2cc(O)c3c(c2)OC(C)(C)CC3=O)cc1OC,·,·,–,·,·,·,·,
O=C(O)CCCN=C1CCCc2ccccc2N1,–,–,–,–,–,–,·,
CCS(=O)(=O)N1CCC(C(=O)NCCN2CCN(Cc3ccccc3)CC2)CC1,–,50.3,–,–,–,–,·,G6PDH ctr=–;TbHK1 rescreen=–
O=C1CCC(C(=O)NCCCn2ccnc2)N1 (stereo not drawn),–,58.1,–,–,–,–,·,G6PDH ctr=–;TbHK1 rescreen=–
COc1ccc(S(=O)(=O)Nc2ccc(O)c(Sc3ncn[nH]3)c2)cc1,–,–,–,–,–,–,·,
Cc1[nH][nH]c(=O)c1C(c1c(C)[nH][nH]c1=O)c1cn(Cc2ccccc2Cl)c2ccccc12,66.8,–,–,–,20.4,–,20.0,
CCN(CC)c1cccc(OC2=NS(=O)(=O)c3ccccc32)c1,–,–,–,–,19,–,–,
O=c1c2c3nc4ccccc4nc3n(Cc3ccccc3)c2ncn1Cc1ccco1,–,–,–,–,16,–,34,
COc1ccc(N2C(=O)C3C(c4ccc(OC)cc4O)NC(Cc4ccccc4)(C(=O)O)C3C2=O)cc1 (stereo not drawn),–,–,–,–,17.6,–,–,
O=C(Nc1ccc(Cl)cc1)C1CC2CCCC(C1)C2=O (stereo not drawn),–,–,–,–,–,–,·,
CC(=O)c1cccc(S(=O)(=O)NC2CCSc3ccccc32)c1 (stereo not drawn),·,·,–,·,·,·,·,
C/C(Cl)=C/Cn1c(=O)c2c(nc(Br)n2Cc2ccccc2)n(C)c1=O,–,58.4,–,–,–,–,·,G6PDH ctr=–;TbHK1 rescreen=–
CCCC(C(=O)NC1CCCC1)N(CCCN1CCOCC1)C(=O)c1snc(C(N)=O)c1N (stereo not drawn),–,–,–,–,16,–,–,
Cc1nn(C)c(C)c1C(=O)NN,–,53.7,–,–,–,–,·,G6PDH ctr=–;TbHK1 rescreen=–
CC(=O)c1cccc(NC(=O)C2C(c3ccccc3)C2(Cl)Cl)c1 (stereo not drawn),–,–,–,–,28,–,32,
COC(=O)[C@H]1C[C@@H]1[C@H](N)c1ccccc1,·,·,–,·,·,·,·,
Cc1ccc(S(=O)(=O)N2CCC(C(=O)NCCCN3CCCC3=O)CC2)cc1C,·,·,–,·,·,·,·,
COC(=O)c1ccccc1NC(=S)NC(=O)C1CCCCC1,–,–,–,–,17.6,–,18.9,
O=C(CCn1c(=O)oc2ccccc21)Nc1cccc(Br)c1,·,·,–,·,·,·,·,
Cc1ccc2c(c1)N(CC(=O)NC1CCCc3ccccc31)C(=O)CO2 (stereo not drawn),–,66.2,–,–,–,–,·,G6PDH ctr=–;TbHK1 rescreen=–
COc1ccc(Nc2nc3ccccc3nc2NS(=O)(=O)c2cccs2)c(OC)c1,·,–,–,–,24,·,29,
CCCCC(=O)NC(=S)Nc1cc(C(=O)O)ccc1OC,–,–,–,–,17.8,–,–,
CC(C)c1nnc(NC(=O)C2CCCCC2)s1,–,–,–,–,15.8,–,–,
Cc1ccc(CCN2CC(C(=O)NCCCN3CCCCCC3)CC2=O)cc1 (stereo not drawn),–,–,–,–,21,–,–,
Cc1ccc(S(=O)(=O)/N=c2\sccn2C)cc1,–,–,–,–,–,–,·,
SMILES,HMGR II inh,Tb hexokinase,pCIP destab,Furin inh,p97 inhibitor,Redox H2O2 prof,p97 confirm,others
CN(C)c1nc(N)c([N+](=O)[O-])c(NCC2CCCO2)n1 (stereo not drawn),·,–,–,–,–,·,·,
COc1ccc(C2(C)NC(=O)N(CC(=O)NCc3ccccc3)C2=O)cc1OC (stereo not drawn),·,·,–,·,·,·,·,
O=C1CC(N2CCOCC2)=NN1c1ccc([N+](=O)[O-])cc1,·,–,–,–,–,·,·,
CC(C)c1ccc(-c2cc(C(=O)N3CCOCC3)c3cc(Br)ccc3n2)cc1,·,·,–,·,·,·,·,
C=CCC1(CC=C)CCCN1C(=O)C1CCC(=O)N(CCc2ccccc2)C1 (stereo not drawn),·,·,–,·,·,·,·,
Cc1ccccc1N=Nc1ccc(O)c2ncccc12,–,64.5,–,–,–,–,·,G6PDH ctr=–;TbHK1 rescreen=–
Cc1ccc(N2C(=O)CSC2c2cccnc2)cc1F (stereo not drawn),–,54.9,–,–,–,–,·,G6PDH ctr=–;TbHK1 rescreen=–
N#CC(c1nc2ccccc2nc1N1CCCC1)S(=O)(=O)c1ccccc1 (stereo not drawn),–,–,–,–,17.2,–,–,
Cc1cc(C)nc(NS(=O)(=O)c2ccc(NC(=O)C3COc4ccccc4O3)cc2)n1 (stereo not drawn),–,–,–,–,–,–,·,
CCOC(=O)C1=C(c2ccccc2)NC(=O)NC1c1cc(Cl)c(O)c(OC)c1 (stereo not drawn),–,–,–,–,–,–,·,
O=C(NCc1ccccc1Cl)C(=O)NCC1OCCN1S(=O)(=O)c1cccs1 (stereo not drawn),–,–,–,–,–,–,·,
CC(C)CC(NC(=O)C1CCC(=O)N1)C(=O)NC(CC(C)C)C(=O)N1CCCC1C(N)=O (stereo not drawn),·,·,–,·,·,·,·,
C=CCN1C(=O)N(/C=C/C)c2cccc3cccc1c23,–,–,–,–,15,–,–,
C/C(Cl)=C\Cn1c(NCCc2ccccc2)nc2c1c(=O)n(C)c(=O)n2C,–,–,–,–,–,–,·,
N#CC1=C2SCN(c3ccccc3)CN2C(=O)CC1c1c(Cl)cccc1Cl (stereo not drawn),–,–,–,–,16.5,–,–,
Cc1ccc(-n2nc(C)c3c2OC(N)=C(C#N)C3c2ccc(F)cc2)cc1 (stereo not drawn),–,–,–,–,20,–,–,
Cc1ccc(Cn2c(-n3nc(C)cc3C)nc3c2c(=O)[nH]c(=O)n3C)cc1,–,56.3,–,–,–,–,·,G6PDH ctr=–;TbHK1 rescreen=–
O=C1/C(=C/c2ccco2)CCc2ccccc21,–,–,–,–,–,–,·,
COc1ccc(N2CCN(CC(=O)c3c(C)n(C)c4ccc(OC)cc34)CC2)cc1,·,–,–,–,27,·,34,
CN1C(=O)N(C)c2cccc3cccc1c23,·,·,–,·,·,·,·,
Cc1ccc(N=C2NC(=O)/C(=C/c3cccn3C)S2)c(C)c1,·,–,–,–,–,·,·,
N#CC1=C(N)NC(=S)C(C(N)=O)C1c1ccc(Cl)cc1Cl (stereo not drawn),–,–,–,–,–,–,·,
NC(=O)C1CCN(C2CC(=O)N(c3cccc(F)c3)C2=O)CC1 (stereo not drawn),–,60.8,–,–,–,–,·,G6PDH ctr=–;TbHK1 rescreen=–
CN(C)S(=O)(=O)c1cccc(NC(=S)Nc2cccc3cnccc23)c1,·,–,–,–,28,·,–,
Cc1cc(C)n(-c2nc3c(c(=O)[nH]c(=O)n3C)n2Cc2cccc(Br)c2)n1,–,–,–,–,–,–,·,
CCn1nc(CC(=O)Nc2nnc(CC(=O)N3CCCC3)s2)c2ccccc2c1=O,–,–,–,–,–,–,·,
Nc1c(C(=O)N/N=C/c2cccnc2)oc2nc(-c3ccco3)cc(-c3ccco3)c12,·,–,–,–,17,·,–,
